Reference: ChEMBL document CHEMBL2218924, “A broad activity screen in support of a chemogenomic map for kinase signalling research and drug discovery” (Biochem J, 2013)

What was measured:
[1] = target: T1, Ephrin type-A receptor 3 (Homo sapiens) (UniProt P29320); details: at 10 µM
T1 sequence (whole entry): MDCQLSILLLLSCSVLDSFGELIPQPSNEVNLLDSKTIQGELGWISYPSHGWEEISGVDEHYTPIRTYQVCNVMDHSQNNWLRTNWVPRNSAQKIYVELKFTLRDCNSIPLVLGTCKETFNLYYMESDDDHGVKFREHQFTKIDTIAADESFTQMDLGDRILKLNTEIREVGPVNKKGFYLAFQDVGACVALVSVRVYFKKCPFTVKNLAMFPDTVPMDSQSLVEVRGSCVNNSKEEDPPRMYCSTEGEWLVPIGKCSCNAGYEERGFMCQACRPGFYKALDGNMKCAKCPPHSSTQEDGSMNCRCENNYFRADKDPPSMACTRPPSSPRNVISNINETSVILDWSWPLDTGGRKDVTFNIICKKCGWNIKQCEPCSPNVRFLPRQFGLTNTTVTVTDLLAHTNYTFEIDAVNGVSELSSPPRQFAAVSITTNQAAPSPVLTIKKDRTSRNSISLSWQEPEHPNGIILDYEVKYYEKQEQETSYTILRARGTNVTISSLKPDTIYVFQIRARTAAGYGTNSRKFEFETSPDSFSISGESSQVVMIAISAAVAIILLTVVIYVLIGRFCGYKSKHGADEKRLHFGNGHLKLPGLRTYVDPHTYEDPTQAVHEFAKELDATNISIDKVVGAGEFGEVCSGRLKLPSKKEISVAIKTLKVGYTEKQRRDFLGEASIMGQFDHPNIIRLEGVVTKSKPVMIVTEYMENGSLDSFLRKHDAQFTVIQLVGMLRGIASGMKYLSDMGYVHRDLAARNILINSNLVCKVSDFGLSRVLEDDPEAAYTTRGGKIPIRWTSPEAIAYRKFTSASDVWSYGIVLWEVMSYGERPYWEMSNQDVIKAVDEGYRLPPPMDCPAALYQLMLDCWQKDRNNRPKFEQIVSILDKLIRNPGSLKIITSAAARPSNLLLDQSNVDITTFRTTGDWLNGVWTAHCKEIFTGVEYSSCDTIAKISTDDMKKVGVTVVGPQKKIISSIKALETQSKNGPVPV

[2] = target: Ephrin type-A receptor 4 (Homo sapiens) (UniProt P54764); details: at 1 µM
[3] = target: Ephrin type-A receptor 4 (Homo sapiens) (UniProt P54764); details: at 10 µM
[4] = target: Ephrin type-A receptor 5 (Homo sapiens) (UniProt P54756); details: at 1 µM
[5] = target: Ephrin type-A receptor 5 (Homo sapiens) (UniProt P54756); details: at 10 µM
[6] = target: Ephrin type-A receptor 7 (Homo sapiens) (UniProt Q15375); details: at 1 µM
[7] = target: Ephrin type-A receptor 7 (Homo sapiens) (UniProt Q15375); details: at 10 µM
[8] = target: T2, Ephrin type-A receptor 8 (Homo sapiens) (UniProt P29322); details: at 1 µM
T2 sequence (whole entry): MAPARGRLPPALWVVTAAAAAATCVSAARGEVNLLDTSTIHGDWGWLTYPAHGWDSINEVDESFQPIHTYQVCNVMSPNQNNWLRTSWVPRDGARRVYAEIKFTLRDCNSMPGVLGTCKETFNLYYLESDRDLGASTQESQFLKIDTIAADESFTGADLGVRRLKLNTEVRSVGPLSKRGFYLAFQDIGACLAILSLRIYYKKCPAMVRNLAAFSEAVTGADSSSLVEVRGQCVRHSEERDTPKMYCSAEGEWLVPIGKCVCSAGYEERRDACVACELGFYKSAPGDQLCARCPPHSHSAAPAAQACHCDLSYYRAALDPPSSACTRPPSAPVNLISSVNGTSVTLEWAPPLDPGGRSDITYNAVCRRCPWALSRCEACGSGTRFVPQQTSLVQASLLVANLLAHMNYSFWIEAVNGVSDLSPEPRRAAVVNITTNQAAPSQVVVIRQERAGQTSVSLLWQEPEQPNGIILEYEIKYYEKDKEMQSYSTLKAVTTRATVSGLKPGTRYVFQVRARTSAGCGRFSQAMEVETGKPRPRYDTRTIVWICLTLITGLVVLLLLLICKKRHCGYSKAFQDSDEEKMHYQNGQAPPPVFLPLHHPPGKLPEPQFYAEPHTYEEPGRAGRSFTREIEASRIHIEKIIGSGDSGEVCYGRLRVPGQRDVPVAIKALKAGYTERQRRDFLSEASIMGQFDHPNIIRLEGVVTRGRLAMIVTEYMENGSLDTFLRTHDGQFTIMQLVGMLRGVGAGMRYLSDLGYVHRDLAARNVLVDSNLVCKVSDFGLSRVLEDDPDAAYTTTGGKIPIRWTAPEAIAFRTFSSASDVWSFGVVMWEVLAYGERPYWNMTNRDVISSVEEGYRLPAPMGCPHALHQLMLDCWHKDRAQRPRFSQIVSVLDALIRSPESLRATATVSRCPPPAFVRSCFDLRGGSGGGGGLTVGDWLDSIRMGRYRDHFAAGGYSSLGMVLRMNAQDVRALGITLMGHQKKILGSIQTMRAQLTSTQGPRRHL

[9] = target: T2, Ephrin type-A receptor 8 (Homo sapiens); details: at 10 µM
[10] = target: T3, Ephrin type-B receptor 1 (Homo sapiens) (UniProt P54762); details: at 1 µM
T3 sequence (whole entry): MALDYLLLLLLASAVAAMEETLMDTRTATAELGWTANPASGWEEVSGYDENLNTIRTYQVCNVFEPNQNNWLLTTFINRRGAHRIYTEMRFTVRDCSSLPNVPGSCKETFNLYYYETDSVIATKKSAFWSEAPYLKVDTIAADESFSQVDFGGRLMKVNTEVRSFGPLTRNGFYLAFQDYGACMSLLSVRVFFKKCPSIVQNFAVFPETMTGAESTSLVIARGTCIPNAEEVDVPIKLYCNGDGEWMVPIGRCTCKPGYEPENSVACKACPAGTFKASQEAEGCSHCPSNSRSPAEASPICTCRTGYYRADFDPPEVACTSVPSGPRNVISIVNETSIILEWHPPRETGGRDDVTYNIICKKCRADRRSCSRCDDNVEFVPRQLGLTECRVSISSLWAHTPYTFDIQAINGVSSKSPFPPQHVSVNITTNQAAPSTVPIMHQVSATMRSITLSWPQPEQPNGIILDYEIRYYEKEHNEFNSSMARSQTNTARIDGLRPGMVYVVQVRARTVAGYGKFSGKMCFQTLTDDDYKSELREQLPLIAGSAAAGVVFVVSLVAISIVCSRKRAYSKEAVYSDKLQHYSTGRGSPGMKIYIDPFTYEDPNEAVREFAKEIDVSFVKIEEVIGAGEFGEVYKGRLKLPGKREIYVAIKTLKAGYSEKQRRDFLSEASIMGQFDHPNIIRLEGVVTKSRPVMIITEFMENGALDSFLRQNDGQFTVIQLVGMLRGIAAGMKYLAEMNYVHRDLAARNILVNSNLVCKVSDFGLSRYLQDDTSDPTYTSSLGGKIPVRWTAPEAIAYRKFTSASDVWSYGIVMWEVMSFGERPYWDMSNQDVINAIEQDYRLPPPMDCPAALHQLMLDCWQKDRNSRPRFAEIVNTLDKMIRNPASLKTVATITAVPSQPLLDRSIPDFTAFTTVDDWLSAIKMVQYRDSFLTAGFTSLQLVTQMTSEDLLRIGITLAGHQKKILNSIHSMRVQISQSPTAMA

[11] = target: T3, Ephrin type-B receptor 1 (Homo sapiens); details: at 10 µM
[12] = target: T4, Ephrin type-B receptor 2 (Homo sapiens) (UniProt P29323); details: at 1 µM
T4 sequence (whole entry): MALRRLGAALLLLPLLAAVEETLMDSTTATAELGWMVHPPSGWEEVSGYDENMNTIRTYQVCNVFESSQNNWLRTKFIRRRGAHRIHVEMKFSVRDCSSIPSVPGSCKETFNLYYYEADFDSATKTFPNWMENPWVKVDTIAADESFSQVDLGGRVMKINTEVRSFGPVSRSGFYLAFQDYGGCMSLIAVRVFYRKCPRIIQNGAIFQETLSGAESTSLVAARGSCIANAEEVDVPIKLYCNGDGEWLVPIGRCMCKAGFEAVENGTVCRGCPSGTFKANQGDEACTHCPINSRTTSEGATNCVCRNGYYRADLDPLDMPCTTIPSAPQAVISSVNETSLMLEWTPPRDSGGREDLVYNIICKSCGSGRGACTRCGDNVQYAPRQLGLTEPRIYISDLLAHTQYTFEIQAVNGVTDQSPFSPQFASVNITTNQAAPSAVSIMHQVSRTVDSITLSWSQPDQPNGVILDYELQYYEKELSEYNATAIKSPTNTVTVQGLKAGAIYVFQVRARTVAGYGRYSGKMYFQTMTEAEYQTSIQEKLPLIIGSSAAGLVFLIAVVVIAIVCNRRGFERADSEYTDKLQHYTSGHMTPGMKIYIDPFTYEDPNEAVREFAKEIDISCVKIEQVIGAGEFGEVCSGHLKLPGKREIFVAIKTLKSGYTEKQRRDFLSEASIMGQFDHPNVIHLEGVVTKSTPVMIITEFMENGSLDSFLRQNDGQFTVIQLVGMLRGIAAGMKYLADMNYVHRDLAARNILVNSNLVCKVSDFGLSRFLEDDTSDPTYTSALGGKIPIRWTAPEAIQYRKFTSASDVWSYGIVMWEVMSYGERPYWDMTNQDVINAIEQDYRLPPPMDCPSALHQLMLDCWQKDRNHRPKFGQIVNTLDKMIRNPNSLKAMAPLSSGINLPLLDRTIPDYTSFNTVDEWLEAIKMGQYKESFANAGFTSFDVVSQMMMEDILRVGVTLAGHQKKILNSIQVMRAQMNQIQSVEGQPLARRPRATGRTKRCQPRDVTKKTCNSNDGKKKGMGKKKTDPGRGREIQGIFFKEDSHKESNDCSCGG

[13] = target: T4, Ephrin type-B receptor 2 (Homo sapiens); details: at 10 µM
[14] = target: T5, Ephrin type-B receptor 3 (Homo sapiens) (UniProt P54753); details: at 1 µM
T5 sequence (whole entry): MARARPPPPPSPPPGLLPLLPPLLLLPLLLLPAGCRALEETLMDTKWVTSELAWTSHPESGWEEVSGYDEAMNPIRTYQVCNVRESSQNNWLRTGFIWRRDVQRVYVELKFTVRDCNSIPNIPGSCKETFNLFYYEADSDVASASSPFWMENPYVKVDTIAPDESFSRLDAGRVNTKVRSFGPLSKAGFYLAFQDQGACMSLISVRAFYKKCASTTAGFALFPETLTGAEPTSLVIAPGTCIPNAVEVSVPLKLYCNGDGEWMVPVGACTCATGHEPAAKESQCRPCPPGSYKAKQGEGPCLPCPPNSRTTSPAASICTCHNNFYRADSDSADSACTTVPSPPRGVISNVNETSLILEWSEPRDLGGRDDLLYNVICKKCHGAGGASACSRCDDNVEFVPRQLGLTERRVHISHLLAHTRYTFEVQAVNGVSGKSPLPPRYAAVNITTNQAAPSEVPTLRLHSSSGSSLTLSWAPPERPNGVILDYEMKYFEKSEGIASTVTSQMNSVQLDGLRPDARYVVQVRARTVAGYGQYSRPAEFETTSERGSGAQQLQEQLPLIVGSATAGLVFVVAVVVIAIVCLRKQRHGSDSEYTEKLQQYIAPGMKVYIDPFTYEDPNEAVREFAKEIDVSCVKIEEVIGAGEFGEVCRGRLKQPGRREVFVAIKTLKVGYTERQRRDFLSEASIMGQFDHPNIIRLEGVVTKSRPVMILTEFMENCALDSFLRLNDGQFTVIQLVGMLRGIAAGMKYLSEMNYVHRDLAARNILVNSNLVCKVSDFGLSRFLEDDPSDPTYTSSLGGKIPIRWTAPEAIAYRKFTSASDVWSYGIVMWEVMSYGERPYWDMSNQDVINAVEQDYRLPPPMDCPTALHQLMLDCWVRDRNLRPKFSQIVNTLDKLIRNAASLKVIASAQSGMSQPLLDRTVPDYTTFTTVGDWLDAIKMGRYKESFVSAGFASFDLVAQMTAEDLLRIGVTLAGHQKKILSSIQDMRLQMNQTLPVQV

[15] = target: T5, Ephrin type-B receptor 3 (Homo sapiens); details: at 10 µM
[16] = target: T6, Ephrin type-B receptor 4 (Homo sapiens) (UniProt P54760); details: at 1 µM
T6 sequence (whole entry): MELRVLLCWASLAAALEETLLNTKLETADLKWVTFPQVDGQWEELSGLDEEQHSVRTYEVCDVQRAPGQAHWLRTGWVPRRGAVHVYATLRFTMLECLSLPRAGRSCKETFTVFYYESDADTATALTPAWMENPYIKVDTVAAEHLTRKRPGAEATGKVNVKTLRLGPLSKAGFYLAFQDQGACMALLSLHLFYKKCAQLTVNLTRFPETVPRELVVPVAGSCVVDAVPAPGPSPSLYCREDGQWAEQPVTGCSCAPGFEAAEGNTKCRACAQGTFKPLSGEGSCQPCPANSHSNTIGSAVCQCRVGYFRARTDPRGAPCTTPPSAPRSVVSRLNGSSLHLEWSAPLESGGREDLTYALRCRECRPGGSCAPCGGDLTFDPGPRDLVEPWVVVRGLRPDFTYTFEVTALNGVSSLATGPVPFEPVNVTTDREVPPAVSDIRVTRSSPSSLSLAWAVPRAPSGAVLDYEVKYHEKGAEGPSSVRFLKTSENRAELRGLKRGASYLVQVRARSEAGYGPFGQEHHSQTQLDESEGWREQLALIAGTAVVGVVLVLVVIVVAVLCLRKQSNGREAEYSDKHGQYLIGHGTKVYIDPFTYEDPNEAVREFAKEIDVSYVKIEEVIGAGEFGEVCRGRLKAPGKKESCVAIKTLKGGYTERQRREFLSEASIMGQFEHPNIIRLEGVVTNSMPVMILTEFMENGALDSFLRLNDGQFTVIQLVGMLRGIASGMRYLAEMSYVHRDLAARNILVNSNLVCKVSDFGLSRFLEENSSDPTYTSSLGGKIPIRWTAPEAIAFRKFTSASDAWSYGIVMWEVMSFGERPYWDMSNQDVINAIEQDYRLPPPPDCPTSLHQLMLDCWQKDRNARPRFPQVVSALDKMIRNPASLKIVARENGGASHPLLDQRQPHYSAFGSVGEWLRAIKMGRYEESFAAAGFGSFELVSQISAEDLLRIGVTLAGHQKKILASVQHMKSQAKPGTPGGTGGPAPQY

[17] = target: T6, Ephrin type-B receptor 4 (Homo sapiens); details: at 10 µM
[18] = target: Receptor tyrosine-protein kinase erbB-4 (Homo sapiens) (UniProt Q15303); details: at 1 µM
[19] = target: Receptor tyrosine-protein kinase erbB-4 (Homo sapiens) (UniProt Q15303); details: at 10 µM
[20] = target: Focal adhesion kinase 1 (Homo sapiens) (UniProt Q05397); details: at 1 µM

Sequence of Ephrin type-A receptor 5 (Homo sapiens) (P54756 whole entry): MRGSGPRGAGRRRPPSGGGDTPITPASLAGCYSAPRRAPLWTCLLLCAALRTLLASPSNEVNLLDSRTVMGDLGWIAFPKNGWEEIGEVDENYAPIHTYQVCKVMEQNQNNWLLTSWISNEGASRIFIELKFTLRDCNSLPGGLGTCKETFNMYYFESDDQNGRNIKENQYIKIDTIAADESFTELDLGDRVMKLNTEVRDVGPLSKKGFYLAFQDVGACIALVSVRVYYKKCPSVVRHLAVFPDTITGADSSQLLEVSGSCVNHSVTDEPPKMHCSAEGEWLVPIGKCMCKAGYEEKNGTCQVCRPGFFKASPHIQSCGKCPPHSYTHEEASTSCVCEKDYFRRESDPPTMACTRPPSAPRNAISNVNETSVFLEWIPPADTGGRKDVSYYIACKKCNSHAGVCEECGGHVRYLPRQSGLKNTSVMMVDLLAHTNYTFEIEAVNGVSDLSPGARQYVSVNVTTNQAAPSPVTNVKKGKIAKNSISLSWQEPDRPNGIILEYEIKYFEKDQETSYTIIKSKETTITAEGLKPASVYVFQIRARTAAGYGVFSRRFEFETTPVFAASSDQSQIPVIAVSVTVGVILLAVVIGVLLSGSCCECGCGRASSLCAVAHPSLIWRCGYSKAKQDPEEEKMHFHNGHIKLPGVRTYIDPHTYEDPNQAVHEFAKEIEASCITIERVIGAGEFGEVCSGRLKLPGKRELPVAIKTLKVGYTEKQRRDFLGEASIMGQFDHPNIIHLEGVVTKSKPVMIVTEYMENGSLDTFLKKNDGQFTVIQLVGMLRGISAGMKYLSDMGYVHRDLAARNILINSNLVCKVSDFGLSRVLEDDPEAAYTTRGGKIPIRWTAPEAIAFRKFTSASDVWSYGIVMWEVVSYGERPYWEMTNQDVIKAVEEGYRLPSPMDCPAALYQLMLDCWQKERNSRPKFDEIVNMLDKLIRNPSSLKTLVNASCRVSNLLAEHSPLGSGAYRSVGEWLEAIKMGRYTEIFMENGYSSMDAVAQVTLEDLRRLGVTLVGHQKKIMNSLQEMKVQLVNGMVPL
Sequence of Ephrin type-A receptor 7 (Homo sapiens) (Q15375 28-998 limits assumed): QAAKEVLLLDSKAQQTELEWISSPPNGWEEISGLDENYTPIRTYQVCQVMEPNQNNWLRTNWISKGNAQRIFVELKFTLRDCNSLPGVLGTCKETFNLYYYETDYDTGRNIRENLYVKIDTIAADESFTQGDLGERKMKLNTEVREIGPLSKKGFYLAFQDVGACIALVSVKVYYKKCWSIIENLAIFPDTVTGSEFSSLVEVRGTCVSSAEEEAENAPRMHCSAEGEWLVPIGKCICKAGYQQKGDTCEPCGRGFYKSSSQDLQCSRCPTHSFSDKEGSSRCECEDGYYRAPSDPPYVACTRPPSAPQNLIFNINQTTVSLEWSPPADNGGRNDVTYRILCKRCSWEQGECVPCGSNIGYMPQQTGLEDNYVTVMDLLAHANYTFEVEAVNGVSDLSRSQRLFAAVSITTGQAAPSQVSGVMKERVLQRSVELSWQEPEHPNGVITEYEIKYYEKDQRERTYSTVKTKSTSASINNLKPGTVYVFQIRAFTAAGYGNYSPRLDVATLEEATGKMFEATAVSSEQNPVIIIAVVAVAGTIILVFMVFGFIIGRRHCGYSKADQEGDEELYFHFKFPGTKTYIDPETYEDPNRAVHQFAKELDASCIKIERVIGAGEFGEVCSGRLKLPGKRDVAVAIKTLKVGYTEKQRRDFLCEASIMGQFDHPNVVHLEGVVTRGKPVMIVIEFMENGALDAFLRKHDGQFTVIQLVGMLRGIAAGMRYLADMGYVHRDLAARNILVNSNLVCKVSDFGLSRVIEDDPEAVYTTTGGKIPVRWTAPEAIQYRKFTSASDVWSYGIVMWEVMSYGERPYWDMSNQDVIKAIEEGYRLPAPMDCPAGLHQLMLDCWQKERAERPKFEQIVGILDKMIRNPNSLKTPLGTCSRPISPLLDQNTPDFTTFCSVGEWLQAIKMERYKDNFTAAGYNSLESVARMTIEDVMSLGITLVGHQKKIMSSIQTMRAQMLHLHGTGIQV
Sequence of Ephrin type-A receptor 4 (Homo sapiens) (P54764 whole entry): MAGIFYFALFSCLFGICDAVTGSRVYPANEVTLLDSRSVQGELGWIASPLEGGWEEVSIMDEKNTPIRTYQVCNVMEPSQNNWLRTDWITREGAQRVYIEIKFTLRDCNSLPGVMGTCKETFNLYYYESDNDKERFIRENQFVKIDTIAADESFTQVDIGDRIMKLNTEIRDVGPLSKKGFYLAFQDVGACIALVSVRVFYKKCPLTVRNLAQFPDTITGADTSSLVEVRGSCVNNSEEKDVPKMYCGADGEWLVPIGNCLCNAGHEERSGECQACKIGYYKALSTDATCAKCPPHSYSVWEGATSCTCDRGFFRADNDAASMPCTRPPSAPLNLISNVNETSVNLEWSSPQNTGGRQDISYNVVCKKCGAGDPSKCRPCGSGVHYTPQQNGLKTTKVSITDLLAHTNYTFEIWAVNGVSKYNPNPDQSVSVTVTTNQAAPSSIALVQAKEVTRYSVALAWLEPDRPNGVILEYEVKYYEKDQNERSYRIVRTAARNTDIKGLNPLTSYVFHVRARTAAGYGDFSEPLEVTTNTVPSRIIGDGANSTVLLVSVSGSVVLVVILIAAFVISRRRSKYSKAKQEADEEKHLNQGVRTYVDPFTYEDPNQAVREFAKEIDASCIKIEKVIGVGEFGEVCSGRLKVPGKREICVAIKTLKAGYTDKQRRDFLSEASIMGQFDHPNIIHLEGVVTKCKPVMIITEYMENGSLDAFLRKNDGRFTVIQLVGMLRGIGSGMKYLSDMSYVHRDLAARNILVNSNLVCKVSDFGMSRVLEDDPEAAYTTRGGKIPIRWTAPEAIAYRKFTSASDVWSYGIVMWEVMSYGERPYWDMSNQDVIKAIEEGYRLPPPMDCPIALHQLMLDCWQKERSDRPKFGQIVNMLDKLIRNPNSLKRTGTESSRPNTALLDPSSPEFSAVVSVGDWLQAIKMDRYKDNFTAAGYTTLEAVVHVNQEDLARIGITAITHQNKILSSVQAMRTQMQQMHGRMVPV
Sequence of Receptor tyrosine-protein kinase erbB-4 (Homo sapiens) (Q15303 whole entry): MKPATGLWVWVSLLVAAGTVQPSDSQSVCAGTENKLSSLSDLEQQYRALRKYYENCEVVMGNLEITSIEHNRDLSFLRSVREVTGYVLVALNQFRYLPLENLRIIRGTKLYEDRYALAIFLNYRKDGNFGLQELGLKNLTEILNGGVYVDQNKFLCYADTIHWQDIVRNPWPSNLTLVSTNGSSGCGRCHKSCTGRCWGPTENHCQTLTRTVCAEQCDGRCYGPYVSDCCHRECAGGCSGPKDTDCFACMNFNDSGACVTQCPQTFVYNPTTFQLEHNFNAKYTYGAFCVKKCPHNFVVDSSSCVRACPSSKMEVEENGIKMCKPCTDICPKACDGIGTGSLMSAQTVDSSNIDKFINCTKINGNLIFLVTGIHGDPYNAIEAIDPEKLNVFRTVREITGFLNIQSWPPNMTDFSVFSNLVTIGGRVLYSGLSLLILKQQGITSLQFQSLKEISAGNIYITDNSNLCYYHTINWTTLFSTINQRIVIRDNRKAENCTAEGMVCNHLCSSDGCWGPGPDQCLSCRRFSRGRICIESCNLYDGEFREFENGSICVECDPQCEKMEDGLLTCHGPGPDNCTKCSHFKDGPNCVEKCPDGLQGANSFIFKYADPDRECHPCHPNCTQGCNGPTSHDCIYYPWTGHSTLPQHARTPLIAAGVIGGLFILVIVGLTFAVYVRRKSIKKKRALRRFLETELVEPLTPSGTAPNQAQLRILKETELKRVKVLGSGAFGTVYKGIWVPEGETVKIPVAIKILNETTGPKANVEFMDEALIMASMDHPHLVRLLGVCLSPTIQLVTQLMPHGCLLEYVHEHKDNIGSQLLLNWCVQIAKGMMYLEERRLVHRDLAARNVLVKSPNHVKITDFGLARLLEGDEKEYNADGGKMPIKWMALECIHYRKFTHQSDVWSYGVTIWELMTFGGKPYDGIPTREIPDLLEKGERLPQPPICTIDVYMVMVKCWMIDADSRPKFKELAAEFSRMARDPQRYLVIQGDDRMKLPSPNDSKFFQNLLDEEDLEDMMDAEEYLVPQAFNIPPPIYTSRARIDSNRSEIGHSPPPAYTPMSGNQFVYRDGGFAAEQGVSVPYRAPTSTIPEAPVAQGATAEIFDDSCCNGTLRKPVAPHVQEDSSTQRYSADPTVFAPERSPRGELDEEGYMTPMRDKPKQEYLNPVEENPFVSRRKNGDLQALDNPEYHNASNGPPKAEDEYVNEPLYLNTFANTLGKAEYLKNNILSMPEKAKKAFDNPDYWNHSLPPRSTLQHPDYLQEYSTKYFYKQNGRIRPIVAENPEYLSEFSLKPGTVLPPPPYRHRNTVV

**Q.** Which results are given for Oc1ccc(-c2nc(-c3ccc(F)cc3)c(-c3ccncc3)[nH]2)cc1?
**A.** residual activity [1]: 81%; residual activity [2]: 117%; residual activity [3]: 87%; residual activity [4]: 103%; residual activity [5]: 56%; residual activity [6]: 103%; residual activity [7]: 58%; residual activity [8]: 93%; residual activity [9]: 45%; residual activity [10]: 115%; residual activity [11]: 53%; residual activity [12]: 94%; residual activity [13]: 43%; residual activity [14]: 95% (inactive); residual activity [15]: 117%; residual activity [16]: 103%; residual activity [17]: 41%; residual activity [18]: 114%; residual activity [19]: 72%; residual activity [20]: 117%
